Among all 2,200 compounds or so, about 530 (24%) were called active.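 The calls were made as follows: active = inhibition above a set limit at one or more concentrations of the dose series; inactive = inhibition under that limit at every dose.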 The list is a sample of the results. Entries with a potency or affinity are not part of this list.

The nature of the assay: S. Typhimurium nonspecific reporter signal inhibition – Salmonella Typhimurium, GFP fluorescence, counter-screen for PhoP regulon inhibitor project, dose response (AID 2401).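 Also: S. typhimurium with Mg-insensitive nmpC-GFP reporter grown at 10 µM Mg2+; drop in reporter fluorescence reflects general culture growth inhibition.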 To be noted: 4 h; series mostly up to 150 µM.
With `Cc1[nH]n(-c2ncc(-c3ccc(Cl)cc3)s2)c(=O)c1C(c1ccc(Cl)cc1)C(C#N)C#N` (stereo unspecified), the result was inactive.

For `CCN(C(C)=O)c1nc(CSc2nnc(NC(C)C)s2)cs1`, the result was inactive.

As to `c1ccc2[nH]c(CSc3nccs3)nc2c1`, the result was inactive.

Regarding `Cc1ccccc1OCC(=O)N/N=C/c1ccco1`, the molecule was classed as inactive.

For the molecule `S=c1[nH]nc(Cc2cccc3ccccc23)o1`, the call was inactive.

Turning to `CC(=O)c1cccc(NC(=O)NCc2ccco2)c1`, the molecule was called inactive.

As to `Cc1ccc(NC(=O)c2cc(S(=O)(=O)N3CCC4(CC3)OCCO4)ccc2F)cc1`, the outcome was inactive.

In the case of `O=C(c1cn(-c2ccccc2)nc1-c1cccnc1)N1CCCCC1`, the molecule was called inactive.

In the case of `CC(=O)N1CCC(N(CCN2CCOCC2)C(=S)Nc2cccc(C)c2C)CC1`, the outcome was inactive.

Take `Cc1c(Cl)cccc1NC(=O)CSCC(N)=O`: the result was inactive.

Turning to `CC(=O)Oc1c2occc2cc2ccc(=O)oc12`, the molecule was classed as inactive.

Consider `COc1cc(C2Nc3cccc4cccc(c34)N2)cc(OC)c1OC(C)=O`, for which the call was inactive.

For `Cc1ccc2c(c1)cc(CN(Cc1ccc3c(c1)OCO3)C(=O)c1cnccn1)c1nnnn12`, the result was inactive.

`CSc1ccc(C(=O)/C=C/c2ccc(N)cc2)cc1`: the molecule was classed as inactive.

For `Cc1cccc(NC(=O)c2cc(N3C(=O)CCC3=O)ccc2Cl)n1`, the outcome was inactive.

For the molecule `O=C(CSc1n[nH]c(=O)[nH]c1=O)N/N=C/c1ccccc1`, the molecule was classed as inactive.

Regarding `CN(CCO)c1cc(Sc2nc3ccccc3s2)c2nonc2c1[N+](=O)[O-]`, the result was inactive.

Take `O=C(CSCc1ccccc1)N/N=C/c1ccccc1OCc1ccccc1`: the call was inactive.

Regarding `Cc1cc([N+](=O)[O-])ccc1NC(=O)Cc1ccc(F)cc1`, the molecule was classed as inactive.

For `Cc1ccc([N+](=O)[O-])cc1NC(=S)NC(=O)C(C)(C)C`, the molecule was called inactive.

For the molecule `O=C(CSc1nc2ccccc2s1)Nc1ccc(N2CCOCC2)c(Cl)c1`, the molecule was classed as inactive.

Regarding `Cc1ccccc1-n1c(C)cc(/C=N/Nc2ccc([N+](=O)[O-])cn2)c1C`, the call was inactive.

For the molecule `COc1ccc(-n2ncc(S(=O)(=O)c3ccccc3)c2-c2ccc(Cl)cc2)cc1`, the molecule was classed as inactive.

Consider `COc1ccc(Cl)cc1C(=O)Nc1ccc(NC(=O)c2ccco2)cc1`, for which the call was inactive.

As for `O=C(Nc1cccc(Cl)c1)C1C2CCC3C(CCC21)C3(Cl)Cl` (stereo unspecified), the molecule was classed as inactive.

On to `COc1cccc(-n2c(N)c(C(=O)Nc3c(C)n(C)n(-c4ccccc4)c3=O)c3nc4ccccc4nc32)c1`, for which the outcome was inactive.

Regarding `COc1ccc(N2C(=O)CC(Sc3nc(C)c4c(n3)CCCC4)C2=O)cc1` (stereo unspecified), the call was inactive.

Turning to `COc1ccc(-c2cnn3c(N)c(S(=O)(=O)C(C)(C)C)cnc23)cc1`, the call was inactive.

For the molecule `Cc1ccc2nc(NNC(=O)c3ccc(S(=O)(=O)N4CCc5ccccc5C4)cc3)sc2c1`, the molecule was called inactive.

`O=C(/C=C/c1ccc2c(c1)OCO2)N1CCN(c2ccccc2F)CC1`: the outcome was inactive.

In the case of `COc1ccc(C(C)C)cc1S(=O)(=O)Nc1ccc(Cl)cn1`, the outcome was inactive.

For the molecule `O=C(Nc1cnc2ccccc2c1)N1CCOCC1`, the molecule was classed as inactive.

On to `CN(C)S(=O)(=O)Nc1ccc(C(=O)O)cc1`, for which the molecule was called inactive.

`c1ccc2c(C3=NNC(=NC4CCCCC4)SC3)c[nH]c2c1`: the molecule was called inactive.

With `O=C(CSc1nc2ccccc2o1)Nc1ccc(N2CCOCC2)cc1`, the call was inactive.

Regarding `CNc1nnc(-c2cccc(N(C)C)c2)s1`, the result was inactive.

On to `O=S(=O)(c1ccccc1)N(CC(O)Cn1c2ccccc2c2ccccc21)c1ccccc1` (stereo unspecified), for which the result was inactive.

Consider `CCCn1c(NCCO)nc2ccccc21`, for which the outcome was inactive.

Turning to `COC(=O)C(CCSC)NC(=O)c1cccc([N+](=O)[O-])c1` (stereo unspecified), the call was inactive.

As to `Cc1ccc(CNC(=O)C2CCCN(S(=O)(=O)c3c(C)noc3C)C2)cc1` (stereo unspecified), the result was inactive.

Take `Cn1cccc1C(=O)OCc1csc(-c2ccccc2)n1`: the outcome was inactive.

Turning to `Nc1ccc(C(=O)OCc2nc3ccccc3[nH]2)cc1`, the call was inactive.

`Cc1ccc(C)n1-c1cc([N+](=O)[O-])ccc1-n1ccnc1`: the outcome was inactive.

Regarding `Cc1cc(-c2csc(NC(=O)c3ccccc3C(F)(F)F)n2)c(C)n1Cc1ccccc1`, the result was inactive.

Consider `Cc1nc(NCc2ccc3c(c2)OCO3)c2oc3ccccc3c2n1`, for which the call was inactive.

As to `Cc1scc(C(=O)O)c1-c1c(C(=O)O)csc1C`, the call was inactive.

As for `O=[N+]([O-])c1ccccc1/C=N/N1CCN(c2ccncc2S(=O)(=O)N2CCCCC2)CC1`, the call was inactive.

As to `CCOc1ccc(C(=O)NC(=S)Nc2ccc(N3CCCCC3)cc2)cc1[N+](=O)[O-]`, the outcome was inactive.

As for `CCOc1ccc(C(=O)Nc2ccccc2CC)cc1[N+](=O)[O-]`, the molecule was called inactive.

`CCOc1ccc(CSC(=N)N)cc1[N+](=O)[O-]`: the molecule was called inactive.

Take `COc1nc(-c2ccccc2)ccc1-c1noc(C)n1`: the call was inactive.

With `CCCc1cc(N2CCN(c3ccccn3)CC2)n2nc(C)c(-c3ccccc3)c2n1`, the molecule was called inactive.

For `CCc1ccc(CNc2ccc(O)cc2)cc1`, the molecule was called inactive.

In the case of `Nc1nc(N)nc(-c2ccccc2)n1`, the call was inactive.

For `CCn1c2ccccc2c2nnc(SCC(=O)Nc3ccc4c(c3)OCO4)nc21`, the outcome was inactive.

With `CCn1c2ccccc2c2cc(NC(=O)COc3ccccc3)ccc21`, the call was inactive.

With `CCn1cc(C(=O)OCC(=O)Nc2ccc(S(=O)(=O)N3CCCC3)cc2)c(=O)c2ccc(C)nc21`, the call was inactive.

Take `CCn1cc(C(=O)O)c(=O)c2cnc(N3CCN(C(=S)NC(=O)c4ccc(Cl)cc4)CC3)nc21`: the outcome was inactive.

Turning to `Cc1ccc(NC(=O)C(=O)NCCOc2ccccc2Cl)cc1`, the molecule was called inactive.

In the case of `O=C1CC(c2ccccc2)n2nc(NC(=O)c3ccccc3)nc2N1` (stereo unspecified), the outcome was inactive.

Regarding `Cc1ccccc1NC(=O)c1ccc(-n2cncn2)nc1`, the result was inactive.

On to `Nc1cc(N)nc(SCC(=O)Nc2ccc3c(c2)OCCCO3)n1`, for which the molecule was called inactive.

As to `Cc1nn(-c2ccc(Cl)cc2)c2[nH]c(=O)c(CNCc3ccc4c(c3)OCO4)cc12`, the result was inactive.

Regarding `CCCSc1nc(N2CCCC2)c2c(c1C#N)CC(C)(C)OC2`, the molecule was classed as inactive.

As for `O=C(CCn1nnc(-c2cccs2)n1)NCc1ccccc1Cl`, the outcome was inactive.

For the molecule `Nc1scc(-c2ccncc2)c1Cl`, the molecule was called inactive.

As for `CN(C)c1ccnc(-n2cccc2/C=N/OCc2ccccc2)c1C#N`, the molecule was called inactive.

Take `CCOC(=O)c1cn(CC)c2cc(N3CCOCC3)c(F)cc2c1=O`: the molecule was called inactive.

With `CCOC(=O)N1CCN(C(=O)c2cn(CC(C)C)c(=O)c3c2c2ccccc2n3C)CC1`, the call was inactive.

Take `Cc1cc(C)c2nc(NNC(=O)c3ccc(S(=O)(=O)N4CCc5ccccc5C4)cc3)sc2c1`: the molecule was called inactive.

On to `Cc1ccc2nc(SCCCCOc3ccccc3)[nH]c2c1`, for which the molecule was called inactive.

(Values after PubChem BioAssay AID2401 (Southern Research Specialized Biocontainment Screening …, 2010).)
